Test systems include ERN1; FER; FES; FGFR1; FGFR2; FGFR3; FGFR4; FGR.
Holding throughout (settings): concentration: 1 μM, replicates: in singlicate; n = 1
The next experiment concerns T1, ERK8.
T1 construct: gene MAPK15

For another experiment, the system named is T2, FAK.
T2 construct: gene PTK2

The record followed here is paper PMC5540273 (PLoS ONE, 2017).
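Also: KINOMEscan kinase panel screen.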

Take `Cn1cncc1C(=O)NC1CCN(c2ccnc(Nc3ccc(F)cc3)n2)C1` (stereo not shown) [GSK1379717]: the “%Inh” value in the experiment with ERK8, with ERN1, in the experiment with FAK, in the experiment with FER, with FES and in the experiment on FGFR1 was 0% throughout. The “%Inh” value with FGFR2 stood at 0%; in the experiment with FGFR3, 7%; in the experiment with FGFR4 it was 1%; with FGR it was 22%.

In the case of `Cc1ccc(NC(=O)Nc2ccc(Cl)c(C(F)(F)F)c2)cc1-c1ccc(C(=O)Nc2ccncc2)cc1` [GSK1398470], the “%Inh” value in the experiment on ERK8 amounted to 0%; in the experiment on ERN1, 25%; in the experiment on FAK it was 0%; in the experiment with FER it was 22%; in the experiment on FES, 15%; with FGFR1, 0%. Also, the “%Inh” value in the experiment on FGFR2 came out at 12%; in the experiment on FGFR3 it was 23%; in the experiment with FGFR4 it was 11%; with FGR, 19%.

For `CS(=O)(=O)CCNCc1nc(-c2ccc3ncnc(Nc4ccc5c(cnn5Cc5ccccc5)c4)c3c2)cs1.Cl.Cl` [GW569716], the “%Inh” value in the experiment with ERK8, in the experiment with ERN1, in the experiment on FAK, in the experiment on FER, with FES and with FGFR1 was 0% each time. Moreover, the “%Inh” value was 0% in the experiment with FGFR2, 0% with FGFR3, 8% in the experiment with FGFR4 and 24% in the experiment on FGR.

With `COC(=O)c1cccc(NC(=O)NC2CCN(c3ccnc(Nc4ccc(F)cc4)n3)C2)c1` (stereo not shown) [GSK1379725], the “%Inh” value with ERK8, in the experiment with ERN1, in the experiment on FAK, in the experiment with FER, in the experiment with FES and with FGFR1 was 0% each time. Also, the “%Inh” value in the experiment with FGFR2 is recorded as 4%; in the experiment on FGFR3, 4%; in the experiment on FGFR4, 9%; in the experiment with FGR, 12%.

On to `Cc1ccc(NC(=O)Nc2ccccc2)cc1-c1ccc(C(=O)Nc2ccncc2)cc1` [GSK1398471], for which the “%Inh” value is recorded as 0% in the experiment with ERK8; 0% with ERN1; 0% with FAK; 20% in the experiment on FER; 20% with FES; 0% with FGFR1. The “%Inh” value in the experiment with FGFR2 was determined as 0%; in the experiment with FGFR3, 18%; with FGFR4 it was 13%; in the experiment with FGR, 34%.

With `O=c1cc(N2CCOCC2)nc2n(Cc3ccccc3F)ccn12` [GSK2297428], the “%Inh” value with ERK8 is 0%; with ERN1 it was 7%; with FAK, 0%; in the experiment on FER, 36%; in the experiment with FES it was 0%; in the experiment on FGFR1 it was 0%. Further, the “%Inh” value with FGFR2 amounted to 12%; in the experiment with FGFR3, 10%; in the experiment on FGFR4, 0%; in the experiment on FGR, 4%.

`CNc1nc(-c2ccc3c(N)n[nH]c3c2)cc(N2C[C@@H](C(=O)Nc3ccccc3)CC[C@H]2C)n1` [GSK2298859]: the “%Inh” value in the experiment with ERK8 was found to be 0%; in the experiment on ERN1 it was 2%; with FAK it was 0%; in the experiment with FER, 33%; in the experiment on FES, 0%; in the experiment on FGFR1 it was 23%. For the same compound, the “%Inh” value is listed as 0% in the experiment on FGFR2, 16% in the experiment with FGFR3, 0% in the experiment on FGFR4 and 22% in the experiment with FGR.

Take `Cc1ccc(NC(=O)c2ccc(Cl)cc2)cc1-c1ccc(C(=O)Nc2ccncc2)cc1` [GSK1398467]: the “%Inh” value stood at 0% in the experiment with ERK8; 0% in the experiment with ERN1; 0% with FAK; 24% with FER; 0% in the experiment on FES; 0% in the experiment with FGFR1. Further, the “%Inh” value in the experiment with FGFR2 is 0%; in the experiment with FGFR3, 7%; with FGFR4, 18%; in the experiment with FGR, 40%.

As for `O=C(Nc1n[nH]c2nc(-c3cccs3)c(Br)cc12)C1CC1` [SB-735297], the “%Inh” value in the experiment with ERK8 is reported as 87%; in the experiment with ERN1, 0%; in the experiment with FAK, 0%; in the experiment with FER, 0%; with FES, 10%; with FGFR1 it was 0%. Further, the “%Inh” value in the experiment on FGFR2 came to 0%; with FGFR3, 0%; in the experiment on FGFR4, 0%; in the experiment on FGR, 13%.

Turning to `COc1cccc(NC(=O)Nc2ccc(C)c(-c3ccc(C(=O)Nc4ccncc4)cc3)c2)c1` [GSK1398474], the “%Inh” value with ERK8 is 1%; with ERN1, 1%; with FAK it was 13%; in the experiment on FER, 42%; in the experiment with FES, 12%; in the experiment on FGFR1 it was 9%. In addition, the “%Inh” value in the experiment on FGFR2 was 0%; with FGFR3 it was 28%; in the experiment with FGFR4, 3%; in the experiment with FGR, 32%.

As for `Cc1cccc2c(-c3ccncn3)c(-c3ccc(F)cc3)nn12` [GW515532], the “%Inh” value in the experiment with ERK8 is given as 100%; with ERN1, 1%; with FAK, 0%; with FER, 8%; in the experiment on FES, 0%; with FGFR1, 15%. The “%Inh” value amounted to 0% with FGFR2, 0% with FGFR3, 0% in the experiment on FGFR4 and 1% with FGR.

Turning to `COc1ccc(CSc2nnc(-c3ccc4c(c3)CCO4)o2)cc1`, the “%Inh” value with ERK8 is reported as 0%; with ERN1 it was 0%; in the experiment on FAK, 0%; in the experiment on FER it was 0%; in the experiment with FES it was 12%; in the experiment with FGFR1 it was 0%. In addition, the “%Inh” value is reported as 0% in the experiment on FGFR2, 0% in the experiment with FGFR3, 0% with FGFR4 and 14% with FGR.

As for `Cn1cncc1-c1cc2c(Nc3ccc(OCc4ccccc4)cc3)ncnc2cn1` [GW281179], the “%Inh” value in the experiment with ERK8 is listed as 0%; in the experiment with ERN1, 0%; with FAK it was 0%; in the experiment with FER, 14%; in the experiment with FES, 0%; in the experiment with FGFR1 it was 9%. For the same compound, the “%Inh” value in the experiment on FGFR2 is 19%; in the experiment on FGFR3, 2%; in the experiment with FGFR4, 12%; with FGR, 18%.

As for `CC(C)c1ccc(O)cc1Nc1ccnc2ccc(C(F)(F)F)cc12` [GW482059], the “%Inh” value was found to be 17% in the experiment with ERK8; 8% in the experiment on ERN1; 0% with FAK; 14% with FER; 0% in the experiment with FES; 10% in the experiment with FGFR1. For the same compound, the “%Inh” value in the experiment with FGFR2 was 2%; with FGFR3, 5%; with FGFR4 it was 57%; in the experiment on FGR, 9%.

Regarding `CCc1ccc(-c2ccc3c(c2)-c2n[nH]cc2S(=O)(=O)N3C)cc1`, the “%Inh” value in the experiment with ERK8 was found to be 0%; in the experiment on ERN1, 0%; with FER, 6%; in the experiment on FES, 2%; in the experiment with FGFR1 it was 6%; in the experiment with FGFR2, 0%. Besides, the entries for the “%Inh” value in the experiment on FGFR3, in the experiment with FGFR4 and in the experiment on FGR were 0%, 0% and 9%, respectively.

For `Nc1cccc(-c2ccc3c(N)n[nH]c3c2)n1` [GSK2192730], the “%Inh” value in the experiment on ERK8 is given as 0%; in the experiment with ERN1, 24%; with FAK, 0%; in the experiment on FER, 0%; with FES, 0%; in the experiment with FGFR1, 0%. The “%Inh” value in the experiment with FGFR2 is given as 0%; in the experiment on FGFR3, 0%; with FGFR4, 0%; in the experiment with FGR, 10%.

Regarding `Cc1ccc(-c2nc(Nc3ccncc3)c3ccccc3n2)s1` [GSK189015], the “%Inh” value amounted to 52% in the experiment on ERK8; 22% with ERN1; 27% in the experiment with FAK; 6% with FER; 19% in the experiment with FES; 15% in the experiment on FGFR1. Besides, the “%Inh” value with FGFR2 is given as 30%; in the experiment on FGFR3, 28%; with FGFR4, 5%; with FGR, 22%.
